Potency and affinity values are given separately.
Assays:
[1] = tested on: Klebsiella pneumoniae; details: Concentration 32 ug.mL-1;; ASSAY_TEST Inhibition of Bacterial Growth; detection method Absorption (OD600); MEDIA CAMHB; plate type 384well; NBS; CORNING #3640; time 18 hr
[2] = tested on: Candida albicans; details: Concentration 32 ug.mL-1; ASSAY_TEST Inhibition of Fungal Growth; detection method Absorption (OD530)
[3] = tested on: Cryptococcus neoformans; details: Concentration 32 ug.mL-1; ASSAY_TEST Inhibition of Fungal Growth; detection method Resazurin; Absorption (OD600-OD570); plate type 384well; NBS; CORNING #3640

SMILES | Inhibition [1] [%] | Inhibition [2] [%] | Inhibition [3] [%]
CCOc1ccccc1NC(=O)Cn1nc2c(Sc3ccccc3)nccn2c1=O | 3.54 | -0.33 | -18.53
Cc1cc(C)cc(N(Cc2ccc(F)cc2)S(=O)(=O)c2cccn3c(C)nnc23)c1 | -0.28 | 0.42 | -5.4
CSc1cccc(NC(=O)Cn2nc3c4c5c(sc4ncn3c2=O)CCCC5)c1 | -0.84 | 7.75 | -24.58
Cc1ccc(Cl)cc1NC(=O)CSc1nc2ccccc2n2c(C)nnc12 | 2.82 | 5.91 | -21.14

Reference: ChEMBL document CHEMBL4513146, “CO-ADD screening of Karazin Kharkiv National University (Ukraine) compounds”
